Laboratory results reported in the supplement of paper PMC10849652.
Of roughly 7,900 targets only a part is listed; those with a hit were picked by preference. About 0.6% of all pairs of compound and target were hits.

Experiments:
Assay in all cases: log2 fold change, soluble protein after heating vs DMSO (PISA); higher = thermal stabilisation; K562 cells, 10 uM, 30 min; active = over 0.2 and 3.5 SD of the protein, either way, in both replicates (recomputed)
[1] = compound: CC1=C(C=C(C=C1)NC(=O)C2=CC(=CC=C2)C(C)(C)C#N)NC3=CC4=C(C=C3)N=CN(C4=O)C
Method in brief: (§1)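 K562 cells at 2×10^6 cells/mL were treated for 30 min with 10 μM compound, and aliquots were heated for 3 min over 48°C-58°C before pooling. Extraction used PBS with 0.5% NP-40 at 4°C, and soluble protein was the supernatant after 21,000xg for 90 min, measured by TMTpro 16plex LC-MS/MS with channel sums equalised. Thermal stability values, relative to control samples and from duplicates, are log2 fold changes.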

[2] = compound: CC1=C(C=C(C=C1)NC(=O)C2=CC(=CC=C2)N(C)C)NC(=O)C3=CC=C(C=C3)O
Method in brief: as §1

[3] = compound: CC1=CC=C(C=C1)SC2=C3C=C(SC3=CN=C2)C(=O)N
Method in brief: as §1

[4] = compound: CC1=NC(=CC=C1)C2=C(N=C(N2)C(C)(C)C)C3=CC4=NC=CN=C4C=C3
Method in brief: as §1

[5] = compound: CCCCN(Cc1ccc(C(=O)NO)cc1)C(=O)Nc1ccccc1 [Nexturastat A]
Method in brief: as §1

[6] = compound: CCCS(=O)(=O)Nc1ccc(F)c(C(=O)c2c[nH]c3ncc(-c4ccc(Cl)cc4)cc23)c1F [vemurafenib]
Method in brief: as §1

[7] = compound: CCCS(=O)(=O)Nc1ccc(F)c(C(=O)c2c[nH]c3ncc(Cl)cc23)c1F
Method in brief: as §1

[8] = compound: CCCc1cc(C)[nH]c(=O)c1CNC(=O)c1cc(-c2ccnc(N3CCN(C)CC3)c2)cc2c1cnn2C(C)C
Method in brief: as §1

[9] = compound: CCN(CC)Cc1ccc2cc(COC(=O)Nc3ccc(C(=O)NO)cc3)ccc2c1 [givinostat]
Method in brief: as §1

[10] = compound: CCN(CCCOc1ccc2c(Nc3cc(CC(=O)Nc4cccc(F)c4)[nH]n3)ncnc2c1)CCOP(=O)(O)O [barasertib]
Method in brief: as §1

Measured: log2 fold change

SYF2 (UniProt O95926)
inactive: [1] 0.03 | [2] 0.049 | [3] -0.063 | [4] -0.133 | [5] -0.015 | [6] -0.071 | [7] -0.134 | [8] -0.008 | [9] 0.031 | [10] -0.083

SPR (UniProt P35270)
inactive: [1] 0.103 | [2] -0.003 | [3] 0.063 | [4] -0.043 | [5] -0.069 | [6] -0.019 | [7] 0.019 | [8] 0.009 | [9] -0.004 | [10] -0.076

TLK1 (UniProt Q9UKI8)
Sequence of UniProt Q9UKI8 (Q9UKI8 whole entry, looked up): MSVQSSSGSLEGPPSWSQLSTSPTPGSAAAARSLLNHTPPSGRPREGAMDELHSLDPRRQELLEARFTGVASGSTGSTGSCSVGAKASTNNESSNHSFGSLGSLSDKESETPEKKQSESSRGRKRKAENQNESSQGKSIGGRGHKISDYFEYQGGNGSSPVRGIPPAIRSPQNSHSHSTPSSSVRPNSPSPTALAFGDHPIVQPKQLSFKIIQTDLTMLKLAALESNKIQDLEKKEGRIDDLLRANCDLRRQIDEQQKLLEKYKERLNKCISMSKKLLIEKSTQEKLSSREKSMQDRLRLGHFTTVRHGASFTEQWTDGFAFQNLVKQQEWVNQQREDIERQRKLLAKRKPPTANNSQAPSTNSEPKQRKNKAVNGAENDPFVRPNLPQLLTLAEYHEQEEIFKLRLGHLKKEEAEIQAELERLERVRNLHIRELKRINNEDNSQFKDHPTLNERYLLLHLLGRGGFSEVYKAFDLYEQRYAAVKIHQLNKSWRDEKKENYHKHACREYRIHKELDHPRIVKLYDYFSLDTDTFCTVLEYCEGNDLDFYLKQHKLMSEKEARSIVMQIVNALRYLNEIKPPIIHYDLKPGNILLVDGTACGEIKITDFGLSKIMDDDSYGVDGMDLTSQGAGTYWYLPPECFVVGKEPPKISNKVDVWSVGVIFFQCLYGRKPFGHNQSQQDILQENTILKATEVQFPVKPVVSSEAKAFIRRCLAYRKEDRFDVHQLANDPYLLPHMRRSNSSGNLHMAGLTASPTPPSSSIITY
inactive: [1] 0.062 | [2] -0.009 | [3] 0.018 | [4] 0.011 | [5] 0.012 | [6] 0.008 | [7] 0.019 | [8] -0.053 | [9] 0.078 | [10] 0.079

SNX5 (UniProt Q9Y5X3)
Sequence of UniProt Q9Y5X3 (Q9Y5X3 whole entry, looked up): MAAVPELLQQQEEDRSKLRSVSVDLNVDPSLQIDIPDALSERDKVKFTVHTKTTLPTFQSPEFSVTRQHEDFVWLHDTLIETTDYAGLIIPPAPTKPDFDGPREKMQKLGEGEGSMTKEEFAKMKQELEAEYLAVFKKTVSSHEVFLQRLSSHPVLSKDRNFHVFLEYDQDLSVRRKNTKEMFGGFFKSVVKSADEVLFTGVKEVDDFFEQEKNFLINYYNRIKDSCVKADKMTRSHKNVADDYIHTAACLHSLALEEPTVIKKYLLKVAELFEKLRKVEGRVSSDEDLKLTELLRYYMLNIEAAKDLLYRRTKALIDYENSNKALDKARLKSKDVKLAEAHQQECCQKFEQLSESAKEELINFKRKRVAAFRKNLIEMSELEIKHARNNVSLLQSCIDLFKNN
inactive: [1] 0.001 | [2] 0.015 | [3] 0.009 | [4] 0.039 | [5] -0.074 | [6] 0.009 | [7] 0.035 | [8] -0.031 | [9] 0.013 | [10] 0.04

TJP1 (UniProt Q07157)
inactive: [1] 0.03 | [2] -0.039 | [3] 0.011 | [4] -0.012 | [5] -0.005 | [6] 0.041 | [7] 0.065 | [8] -0.021 | [9] 0.102 | [10] 0.033

TANK (UniProt Q92844)
inactive: [1] -0.076 | [2] 0.059 | [3] 0.007 | [4] 0.028 | [5] -0.047 | [6] -0.031 | [7] -0.018 | [8] 0.065 | [9] 0.013 | [10] 0.089

SRSF2 (UniProt Q01130)
inactive: [1] -0.023 | [2] 0.053 | [3] -0.033 | [4] -0.032 | [5] 0.036 | [6] -0.046 | [7] -0.025 | [8] -0.023 | [9] 0.005 | [10] -0.007

SMARCAD1 isoform 2 (UniProt Q9H4L7)
Sequence of UniProt Q9H4L7 (Q9H4L7 whole entry, looked up): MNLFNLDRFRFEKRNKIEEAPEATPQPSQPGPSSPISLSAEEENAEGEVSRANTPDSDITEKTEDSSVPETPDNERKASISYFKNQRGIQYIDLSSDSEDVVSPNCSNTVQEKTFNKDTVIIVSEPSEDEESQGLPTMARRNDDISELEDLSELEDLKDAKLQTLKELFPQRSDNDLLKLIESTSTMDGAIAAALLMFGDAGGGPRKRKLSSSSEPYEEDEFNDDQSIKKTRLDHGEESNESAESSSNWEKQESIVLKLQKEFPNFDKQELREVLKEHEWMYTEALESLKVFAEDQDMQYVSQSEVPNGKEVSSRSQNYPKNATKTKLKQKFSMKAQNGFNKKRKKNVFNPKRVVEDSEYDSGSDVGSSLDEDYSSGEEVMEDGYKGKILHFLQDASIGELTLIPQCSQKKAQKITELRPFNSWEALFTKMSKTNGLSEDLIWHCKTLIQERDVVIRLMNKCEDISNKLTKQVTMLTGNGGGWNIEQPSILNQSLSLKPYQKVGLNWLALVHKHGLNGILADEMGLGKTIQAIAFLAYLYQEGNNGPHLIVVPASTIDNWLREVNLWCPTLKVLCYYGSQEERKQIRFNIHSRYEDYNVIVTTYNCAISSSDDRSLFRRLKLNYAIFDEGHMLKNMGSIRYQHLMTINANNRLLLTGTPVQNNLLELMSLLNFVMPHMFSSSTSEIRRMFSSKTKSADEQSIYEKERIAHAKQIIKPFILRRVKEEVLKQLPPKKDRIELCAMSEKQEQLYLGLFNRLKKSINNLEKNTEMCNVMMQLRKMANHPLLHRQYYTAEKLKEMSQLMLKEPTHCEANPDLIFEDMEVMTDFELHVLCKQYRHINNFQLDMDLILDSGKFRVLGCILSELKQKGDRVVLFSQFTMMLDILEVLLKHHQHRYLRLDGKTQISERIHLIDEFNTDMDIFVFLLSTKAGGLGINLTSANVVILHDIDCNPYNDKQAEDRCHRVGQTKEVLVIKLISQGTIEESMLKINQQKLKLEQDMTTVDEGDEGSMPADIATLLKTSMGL
inactive: [1] 0.028 | [2] -0.072 | [3] -0.026 | [4] 0.064 | [5] -0.028 | [6] 0.192 | [7] 0.101 | [8] 0.035 | [9] 0.127 | [10] 0.089

TFRC (UniProt P02786)
inactive: [1] -0.008 | [2] 0.023 | [3] 0.02 | [4] 0.026 | [5] -0.067 | [6] -0.002 | [7] -0.007 | [8] -0.026 | [9] 0.004 | [10] -0.015

TARBP1 (UniProt Q13395)
Sequence of UniProt Q13395 (Q13395 whole entry, looked up): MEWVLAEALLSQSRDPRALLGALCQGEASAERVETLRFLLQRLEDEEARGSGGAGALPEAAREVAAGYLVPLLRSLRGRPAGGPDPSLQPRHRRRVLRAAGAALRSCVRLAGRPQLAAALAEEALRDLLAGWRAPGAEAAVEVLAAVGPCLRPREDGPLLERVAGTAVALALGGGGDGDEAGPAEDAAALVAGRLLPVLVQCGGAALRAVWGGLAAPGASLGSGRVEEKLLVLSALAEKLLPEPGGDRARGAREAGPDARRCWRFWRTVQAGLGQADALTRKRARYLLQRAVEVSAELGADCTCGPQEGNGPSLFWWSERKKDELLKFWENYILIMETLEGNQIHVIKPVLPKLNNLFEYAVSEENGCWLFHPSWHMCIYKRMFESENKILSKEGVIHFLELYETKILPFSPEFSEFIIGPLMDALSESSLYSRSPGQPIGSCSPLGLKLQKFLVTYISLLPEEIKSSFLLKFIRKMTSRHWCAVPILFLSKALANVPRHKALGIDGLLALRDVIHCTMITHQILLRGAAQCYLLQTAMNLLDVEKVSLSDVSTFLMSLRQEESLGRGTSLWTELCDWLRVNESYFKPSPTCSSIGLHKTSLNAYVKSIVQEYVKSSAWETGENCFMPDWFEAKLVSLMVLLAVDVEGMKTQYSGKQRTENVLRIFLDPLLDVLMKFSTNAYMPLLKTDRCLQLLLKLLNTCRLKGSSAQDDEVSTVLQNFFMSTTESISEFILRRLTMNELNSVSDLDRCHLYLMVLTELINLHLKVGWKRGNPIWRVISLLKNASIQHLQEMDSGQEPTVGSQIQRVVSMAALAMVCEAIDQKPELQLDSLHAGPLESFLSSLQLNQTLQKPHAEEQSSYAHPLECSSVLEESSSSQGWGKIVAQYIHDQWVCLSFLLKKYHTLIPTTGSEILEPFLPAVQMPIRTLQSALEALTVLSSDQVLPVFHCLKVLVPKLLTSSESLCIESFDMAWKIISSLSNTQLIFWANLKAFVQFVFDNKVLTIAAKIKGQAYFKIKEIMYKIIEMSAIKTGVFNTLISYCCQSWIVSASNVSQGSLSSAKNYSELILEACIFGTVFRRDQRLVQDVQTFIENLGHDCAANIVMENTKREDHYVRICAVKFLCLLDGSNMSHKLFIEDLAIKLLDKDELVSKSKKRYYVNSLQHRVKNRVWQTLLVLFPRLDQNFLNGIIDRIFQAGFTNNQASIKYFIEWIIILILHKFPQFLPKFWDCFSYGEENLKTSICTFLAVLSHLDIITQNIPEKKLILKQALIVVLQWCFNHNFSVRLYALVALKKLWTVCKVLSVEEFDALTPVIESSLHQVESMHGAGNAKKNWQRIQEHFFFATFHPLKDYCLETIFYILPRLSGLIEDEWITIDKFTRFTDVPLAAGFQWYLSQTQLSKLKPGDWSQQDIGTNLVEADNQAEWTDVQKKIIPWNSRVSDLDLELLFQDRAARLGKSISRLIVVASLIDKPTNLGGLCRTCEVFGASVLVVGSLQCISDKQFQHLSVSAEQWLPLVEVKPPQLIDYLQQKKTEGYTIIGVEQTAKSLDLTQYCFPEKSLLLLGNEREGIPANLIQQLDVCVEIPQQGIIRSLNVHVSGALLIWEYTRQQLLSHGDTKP
inactive: [1] 0.069 | [2] 0.001 | [3] 0.002 | [4] -0.01 | [5] 0.016 | [6] 0.036 | [7] -0.062 | [8] -0.067 | [9] -0.017 | [10] 0.023

SSB (UniProt P05455)
inactive: [1] -0.02 | [2] 0.024 | [3] -0.026 | [4] 0.024 | [5] 0.019 | [6] -0.003 | [7] 0.003 | [8] 0.036 | [9] -0.175 | [10] 0.074

STX7 (UniProt O15400)
inactive: [1] -0.003 | [2] 0.025 | [3] -0.002 | [4] 0.055 | [5] -0.023 | [6] -0.036 | [7] 0 | [8] 0 | [9] -0.002 | [10] -0.02

TM9SF4 (UniProt Q92544)
Sequence of UniProt Q92544 (Q92544 whole entry, looked up): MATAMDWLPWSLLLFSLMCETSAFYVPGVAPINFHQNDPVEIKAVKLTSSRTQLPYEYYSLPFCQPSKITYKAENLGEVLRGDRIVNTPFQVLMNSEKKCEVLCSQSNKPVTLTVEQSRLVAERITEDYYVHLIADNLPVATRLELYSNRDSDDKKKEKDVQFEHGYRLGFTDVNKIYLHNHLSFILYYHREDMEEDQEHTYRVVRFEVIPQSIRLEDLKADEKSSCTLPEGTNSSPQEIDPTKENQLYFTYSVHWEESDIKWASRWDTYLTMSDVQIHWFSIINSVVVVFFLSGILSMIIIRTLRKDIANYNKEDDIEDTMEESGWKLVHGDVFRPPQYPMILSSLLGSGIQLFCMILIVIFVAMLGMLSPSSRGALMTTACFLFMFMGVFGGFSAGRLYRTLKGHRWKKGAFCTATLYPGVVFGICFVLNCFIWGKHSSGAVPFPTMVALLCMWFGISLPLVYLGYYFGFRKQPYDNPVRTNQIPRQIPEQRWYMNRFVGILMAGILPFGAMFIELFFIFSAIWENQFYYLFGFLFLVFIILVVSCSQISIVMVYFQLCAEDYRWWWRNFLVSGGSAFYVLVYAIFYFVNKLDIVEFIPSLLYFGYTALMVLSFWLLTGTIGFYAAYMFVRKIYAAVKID
inactive: [1] 0.084 | [2] -0.022 | [3] 0.014 | [4] -0.012 | [5] -0.029 | [6] 0.031 | [7] 0.073 | [8] 0.034 | [9] 0.054 | [10] 0.004

SQSTM1 (UniProt Q13501)
inactive: [1] 0.04 | [2] -0.065 | [3] -0.054 | [4] -0.012 | [5] 0.102 | [6] 0.064 | [7] 0.047 | [8] 0.103 | [9] -0.027 | [10] 0.032

SLC38A2 (UniProt Q96QD8)
Sequence of UniProt Q96QD8 (Q96QD8 whole entry, looked up): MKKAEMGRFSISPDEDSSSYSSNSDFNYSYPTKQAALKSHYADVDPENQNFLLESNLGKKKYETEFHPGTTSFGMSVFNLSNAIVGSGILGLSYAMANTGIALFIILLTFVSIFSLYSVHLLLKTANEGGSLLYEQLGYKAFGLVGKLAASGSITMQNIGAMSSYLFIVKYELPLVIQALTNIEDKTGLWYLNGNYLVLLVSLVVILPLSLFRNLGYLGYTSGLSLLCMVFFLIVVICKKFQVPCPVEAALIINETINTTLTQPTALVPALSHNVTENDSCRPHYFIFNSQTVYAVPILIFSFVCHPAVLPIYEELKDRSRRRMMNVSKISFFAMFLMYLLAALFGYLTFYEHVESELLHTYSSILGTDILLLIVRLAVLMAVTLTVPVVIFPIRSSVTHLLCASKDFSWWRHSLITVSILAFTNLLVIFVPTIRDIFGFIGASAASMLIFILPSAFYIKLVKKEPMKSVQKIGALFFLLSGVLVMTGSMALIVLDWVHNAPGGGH
inactive: [1] 0.118 | [2] 0.026 | [3] 0.067 | [4] 0.062 | [5] -0.133 | [6] 0.032 | [7] 0.096 | [8] -0.107 | [9] -0.014 | [10] -0.039
